Assay results as given in PubChem BioAssay AID602179 (National Center for Advancing Translational Sciences (NCATS), 2012).
Among all 390,000 compounds or so, about 360 (0.092%) were called active. Calls come from the whole dose curve; as a rule, active = well fitted inhibition curve with a large enough effect; inconclusive = small, poorly fitted or top-dose-only effect; inactive = no such curve, though single readings can be large or run the other way. The entries come from a sample that favours actives as a whole.

Target: Isocitrate dehydrogenase [NADP] cytoplasmic (Homo sapiens) (UniProt O75874)
Assay: qHTS for Inhibitors of mutant isocitrate dehydrogenase 1 (IDH1): qHTS; note: nearly all actives have a fitted effect of over 65% in size
Conditions: IDH1-R132H enzyme, NADPH consumption, diaphorase/resazurin fluorescence; series mostly up to 76.6 µM; activity change, negative = inhibition: at the top concentration
Outline: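 IDH1-R132H (0.5 ug/mL) preincubated 30 min with compound, then NADPH (0.016 mM) and alpha-KG (2 mM) added; 80 min at RT, pH 7.5. Remaining NADPH coupled via diaphorase/resazurin to fluorescence (540/590 nm); concentration-response curves normalized to no-enzyme control.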
% is set by controls: 0 for no effect and ±100 for the full control effect; potency is the fitted concentration of half-maximal effect.

Chain of Isocitrate dehydrogenase [NADP] cytoplasmic (Homo sapiens) (O75874 whole entry R132H, change not shown): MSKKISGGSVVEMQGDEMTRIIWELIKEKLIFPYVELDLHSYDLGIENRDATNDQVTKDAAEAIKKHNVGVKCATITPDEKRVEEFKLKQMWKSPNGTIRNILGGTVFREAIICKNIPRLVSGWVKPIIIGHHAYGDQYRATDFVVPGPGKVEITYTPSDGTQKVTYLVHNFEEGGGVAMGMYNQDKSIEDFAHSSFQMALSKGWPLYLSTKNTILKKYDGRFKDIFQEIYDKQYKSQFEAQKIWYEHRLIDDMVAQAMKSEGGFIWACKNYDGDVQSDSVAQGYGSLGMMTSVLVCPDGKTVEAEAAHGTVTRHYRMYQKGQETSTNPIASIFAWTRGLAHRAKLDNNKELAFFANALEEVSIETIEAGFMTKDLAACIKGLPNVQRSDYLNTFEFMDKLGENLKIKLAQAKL

Row | Compound | activity change, negative = inhibition | Potency
1 | CCCCOc1ccc(Cn2c(=O)oc3ccc(C)cc32)cc1OC | 0.174% (inactive) | 
2 | O=C(CCc1cn(Cc2ccc(F)cc2)c2ccccc12)NC1CCCCC1 | -2.83% (inactive) | 
3 | CCOc1ccc(CNC(=O)c2ccc3c(c2)nnn3C2CCCC2)cc1 | -1.82% (inactive) | 
4 | Cc1ccc(NC(=O)CSc2nnc3[nH]c(=O)cc(C)n23)cc1Cl | -5.19% (inactive) | 
5 | Cc1ccc(S(=O)(=O)N(Cc2nc(-c3ccc(Cl)cc3)no2)C2CCCCC2)cc1 | 0.339% (inactive) | 
6 | COc1cc(C(=O)N(Cc2ccc(C(C)C)cc2)C2CCS(=O)(=O)C2)cc(OC)c1OC (centres undefined) | 8.8% (inactive) | 
7 | NC(=O)CSc1nc2c(oc3ccccc32)c(=O)n1Cc1ccccc1 | 14.4% (inactive) | 
8 | Cc1cc(Cl)ccc1NC(=O)Cc1ccc(NC(=O)N2CCCCc3ccccc32)cc1 | -7.17% (inactive) | 
9 | Cc1ccc(CCNC(=O)c2ccc(CNS(=O)(=O)c3ccc(C)cc3)cc2)cc1 | 11.2% (inactive) | 
10 | COc1ccc(OC)c(NC(=O)CSC2=Nc3ccccc3C3=NC(CC(=O)NCCc4ccccc4)C(=O)N23)c1 (centres undefined) | -6.25% (inactive) | 
11 | CN(CC(=O)Nc1cccc(C(F)(F)F)c1)S(=O)(=O)c1cccs1 | 2.99% (inactive) | 
12 | COc1cc(C(=O)N2CCN(c3ccc(Nc4ccc(C)cc4)nn3)CC2)cc(OC)c1OC | 4.91% (inactive) | 
13 | O=C(CN1c2ccccc2S(=O)(=O)c2ccccc21)Nc1cccc(C(F)(F)F)c1 | -11.9% (inactive) | 
14 | O=C1N(Cc2ccccc2)c2ccc(Cl)cc2C1(O)c1c[nH]c2ccccc12 (centres undefined) | 7.28% (inactive) | 
15 | O=C(c1ccccc1F)N1CCC(c2nc3c(nnn3Cc3cccc(F)c3)c(=O)[nH]2)CC1 | 7.98% (inactive) | 
16 | COc1ccc(Cl)cc1NC(=O)CCn1c(=O)c2cccn2c2ccccc21 | 15.1% (inactive) | 
17 | COc1ccc(NC(=O)Cn2cc(C(=O)c3ccncc3)c(=O)c3cc(C)ccc32)cc1Cl | -15.1% (inactive) | 
18 | Cc1ccc(CN2CCC(CNC(=O)c3cnn(-c4ccc(C)cc4)c3C3CCN(C(=O)OC(C)(C)C)CC3)CC2)cc1 | 0.407% (inactive) | 
19 | CCc1ccc(NC(=O)C2CCCN2S(=O)(=O)c2ccc3nc(-c4ccccc4)[nH]c3c2)cc1 (centres undefined) | 12.1% (inactive) | 
20 | CN(Cc1ccccc1)S(=O)(=O)c1ccc(F)c(C(=O)Nc2cccc(Cl)c2Cl)c1 | 0% (inactive) | 
21 | O=c1[nH]cnc2c1c(-c1ccccc1)cn2-c1ccc(F)cc1 | -0.586% (inactive) | 
22 | COc1ccccc1NC(=O)CSc1oc(-c2ccco2)nc1S(=O)(=O)c1ccc(Br)cc1 | 5.21% (inactive) | 
23 | COc1cc(NC(=O)CSc2nc3nc(C)c(Cc4ccc(C)cc4)c(C)n3n2)cc(OC)c1OC | -14.1% (inactive) | 
24 | CCOC(=O)c1ccc(NC(=O)Cn2c(=O)cc(C)c3c(C)nn(-c4cccc(F)c4)c32)cc1 | 2.76% (inactive) | 
25 | COc1cc(OC)c(N(C)C(=O)c2cc3c(=O)oc4ccccc4c3s2)cc1Cl | -4.35% (inactive) | 
26 | CCOC(=O)c1c(C)n(S(=O)(=O)c2ccc(C)cc2C)c2ccc(NS(=O)(=O)c3ccc(C)cc3C)cc12 | -0.772% (inactive) | 
27 | COc1ccc(CNC(=O)c2cc3c(s2)-c2ccccc2OC3)cc1 | 7.22% (inactive) | 

Row | Compound | activity change, negative = inhibition | Potency
28 | CSc1ncc(C(=O)NCc2ccccc2Cl)c(C(F)(F)F)n1 | -6.99% (inactive) | 
29 | CCCNc1ncnc2c1c(-c1ccccc1)cn2-c1ccc(OCC)cc1 |  | 28.2 µM (active)
30 | CCCN(CCC)C(=O)Cn1c(=O)n(-c2ccc(Cl)cc2)c(=O)c2c3c(sc21)CCCCC3 | 3.66% (inactive) | 
31 | CC(C)c1ccc(Cn2c(COc3ccccc3)nc3ccccc32)cc1 | -0.67% (inactive) | 
32 | COC(=O)c1sc2ncccc2c1-n1c(C)ccc1C | -12.6% (inactive) | 
33 | O=C(CCc1nc(CN2CCN(S(=O)(=O)c3ccc(F)cc3)CC2)no1)N1CCCCC1 | 1.03% (inactive) | 
34 | O=C(Nc1ccccc1Br)c1cc(CN2CCCC2)on1 | 18.6% (inactive) | 
35 | CCNS(=O)(=O)c1ccc(NC(=O)CSc2nc(-c3ccco3)cc(C(F)(F)F)n2)cc1 | -11.6% (inactive) | 
36 | COC(=O)c1c(-c2ccsc2)oc2ccc(-c3cc(OC)c(OC)c(OC)c3)cc12 | 18.5% (inactive) | 
37 | CCn1cc(C(=O)N(C)Cc2ccccc2)c(=O)c2cc(S(=O)(=O)N3CCCCCC3)ccc21 | 3.18% (inactive) | 
38 | Cc1cccc(OCCCC(=O)Nc2sc3c(c2C(N)=O)CCC(C)C3)c1 (centres undefined) | 15.6% (inactive) | 
39 | CCOc1ccc(-c2n[nH]c3c2C(c2ccccc2OC)N(c2ccc(Br)cc2)C3=O)cc1 (centres undefined) | -10.1% (inactive) | 
40 | Cc1ccc(-c2cc(-c3coc4ccccc4c3=O)c3c(n2)-c2cc(Cl)ccc2OC3)cc1 | -15% (inactive) | 
41 | CC1CN(C(=O)N2CCC(C(=O)NCc3cccs3)CC2)c2ccccc2O1 (centres undefined) | 13.4% (inactive) | 
42 | COc1ccc(-c2nc(CN3CCC(C(=O)NCCN(CC(C)C)CC(C)C)CC3)c(C)o2)cc1OC | -5.21% (inactive) | 
43 | CCOc1cc(-c2nnc(SCC(=O)NC3CCCC3)nc2-c2ccc(OC)c(OCC)c2)ccc1OC | -5.74% (inactive) | 
44 | CCOC(=O)c1ccc(NC(=O)Cn2c(=O)n(-c3ccc(C)cc3)c(=O)c3c2cnn3C)cc1 | 0% (inactive) | 
45 | CCOc1ccc(NC(=O)c2cn(C3CCCCC3)c(=O)c3c2c2ccccc2n3C)cc1 | -10.2% (inactive) | 
46 | CCc1ccc(CNC(=O)c2cc3c(=O)n(CC)c4ccccc4c3s2)cc1 | -6.61% (inactive) | 
47 | CCOC(=O)C1CCN(c2ncnc3c2c(-c2ccccc2)cn3-c2ccc(C)cc2)CC1 | 1.59% (inactive) | 
48 | CCOC(=O)c1ccc(N2C(=O)c3n[nH]c(C)c3C2c2ccc(O)c(OC)c2)cc1 (centres undefined) | 8.11% (inactive) | 
49 | CCCn1c2ccccc2c2cnn(CC(=O)N(CC)c3cc(C)ccc3C)c(=O)c21 | -8.48% (inactive) | 
50 | Cc1ccc(CSc2nc3cccnc3n2Cc2ccc(C(=O)NC3CC3)cc2)cc1 | 0.151% (inactive) | 
51 | O=C(Nc1c(-c2ccc(F)cc2)nc2ccccn12)c1cccc(F)c1 | -3.61% (inactive) | 
52 | COc1ccc(-c2nc(C)c(CCNC(=O)c3ccc(C(F)(F)F)cc3)s2)cc1OC | 4.38% (inactive) | 
53 | O=C(NCc1ccccc1)c1ccc2c(c1)nc1n2CCCCC1 | -2.7% (inactive) | 
54 | O=C(CSc1oc(-c2ccco2)nc1S(=O)(=O)c1ccccc1)c1ccc(Cl)cc1 | 8.02% (inactive) | 
